Our source for the cell viability values is the supplement of paper PMC10981050.

Several values for one entry are separate records, joined by “and”; a condition that tells them apart may be missing. Identical values can stand only once.

Holding throughout (assay): cell viability relative to vehicle control; higher = less cytotoxic
Conditions in all cases: 10 µM

One assay concerns K562. The gist of the method:
(§1)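 Screening covered the Selleck bioactive, kinase and epigenetic probe libraries, less identity-inconsistent compounds, on CRISPR-edited mutant clones and isogenic wild-type clones of four leukaemia lines. Cells, at 2000 per well in 50 µL medium, received a single 10 µM acoustically dispensed dose. After 48 h the supernatant was removed and CellTiter-Glo luminescence was read. Viability was analysed in Genedata Screener as percent of the on-plate vehicle control.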

Another assay has as its system MARIMO. The procedure, abridged:
as §1

A further assay deals with MOLM14. The procedure, abridged: as §1
The subject of another assay is OCI-AML2. The procedure, abridged:
as §1

`COc1ccc(S(=O)(=O)NCc2ccc(C(=O)NCCc3ccc(Cl)cn3)cc2)cc1`: the cell viability (as a rule, a read-out of living cells in per cent, often relative to untreated cells) was 83.3% and 86.3% with K562 (SRSF2 genotype: SRSF2 P95H/wt); 81.6% with K562 (SRSF2 genotype: SRSF2 wt/wt); 84.3% in the assay with MARIMO (SRSF2 genotype: SRSF2 P95H/wt); 105% in the assay with MARIMO (SRSF2 genotype: SRSF2 wt/wt); 83.4% in the assay on MOLM14 (SRSF2 genotype: SRSF2 P95H/wt); 90.9% in the assay with MOLM14 (SRSF2 genotype: SRSF2 wt/wt). Moreover, the cell viability with OCI-AML2 (SRSF2 genotype: P95H/wt) was found to be 92.7%; in the assay on OCI-AML2 (SRSF2 genotype: wt/wt), 104%.

As to `COc1ccc(COc2ccc(CC#N)cc2)cc1`, the cell viability came out at 103% with K562 (SRSF2 genotype: SRSF2 P95H/wt); 97.9% with K562 (SRSF2 genotype: SRSF2 wt/wt); 96.4% in the assay on MARIMO (SRSF2 genotype: SRSF2 P95H/wt); 108% with MARIMO (SRSF2 genotype: SRSF2 wt/wt); 114% in the assay with MOLM14 (SRSF2 genotype: SRSF2 P95H/wt); 110% with MOLM14 (SRSF2 genotype: SRSF2 wt/wt). Also, the cell viability in the assay with OCI-AML2 (SRSF2 genotype: P95H/wt) is 96.3%; in the assay with OCI-AML2 (SRSF2 genotype: wt/wt), 82.9%.

Consider `C=CC(=O)N1CC(N2CCN(C(=O)CNc3cc(C4(C)CC4)c(Cl)cc3O)CC2)C1`, for which the cell viability in the assay with K562 (SRSF2 genotype: SRSF2 P95H/wt) was 93.9% and 95.2%; in the assay with K562 (SRSF2 genotype: SRSF2 wt/wt), 97.3%; in the assay on MARIMO (SRSF2 genotype: SRSF2 P95H/wt) it was 88.9%; in the assay with MARIMO (SRSF2 genotype: SRSF2 wt/wt), 102%; with MOLM14 (SRSF2 genotype: SRSF2 P95H/wt) it was 86.1%; with MOLM14 (SRSF2 genotype: SRSF2 wt/wt), 104%. Also, the cell viability worked out at 112% in the assay with OCI-AML2 (SRSF2 genotype: P95H/wt) and 108% in the assay on OCI-AML2 (SRSF2 genotype: wt/wt).

In the case of `COc1cc(C=CC=O)ccc1O` [Ferulaldehyde], the cell viability in the assay on K562 (SRSF2 genotype: SRSF2 P95H/wt) is 102% and 97.5%; with K562 (SRSF2 genotype: SRSF2 wt/wt), 98.5%; with MARIMO (SRSF2 genotype: SRSF2 P95H/wt), 97%; with MARIMO (SRSF2 genotype: SRSF2 wt/wt), 103%; in the assay on MOLM14 (SRSF2 genotype: SRSF2 P95H/wt), 89.6%; in the assay on MOLM14 (SRSF2 genotype: SRSF2 wt/wt), 97.7%. The cell viability in the assay with OCI-AML2 (SRSF2 genotype: P95H/wt) is 95.6%; in the assay with OCI-AML2 (SRSF2 genotype: wt/wt), 111%.

Consider `CC(C)=CCc1cc2c(cc1O)oc(=O)c1c3ccc(O)cc3oc21` [Psoralidin], for which the cell viability in the assay on K562 (SRSF2 genotype: SRSF2 P95H/wt) is 98.2% and 95.7%; in the assay on K562 (SRSF2 genotype: SRSF2 wt/wt), 95.2%; in the assay with MARIMO (SRSF2 genotype: SRSF2 P95H/wt), 98%; in the assay on MARIMO (SRSF2 genotype: SRSF2 wt/wt), 106%; with MOLM14 (SRSF2 genotype: SRSF2 P95H/wt) it was 115%; in the assay on MOLM14 (SRSF2 genotype: SRSF2 wt/wt) it was 107%. Moreover, the cell viability with OCI-AML2 (SRSF2 genotype: P95H/wt) was 98%; in the assay with OCI-AML2 (SRSF2 genotype: wt/wt), 98.9%.

For `Cc1noc(C)c1-c1ccc(-c2cc(C(N)=O)c(NC(N)=O)s2)c(O[C@H]2CCNC2)c1`, the cell viability in the assay with K562 (SRSF2 genotype: SRSF2 P95H/wt) was found to be 101%; in the assay with K562 (SRSF2 genotype: SRSF2 wt/wt), 93.8%; in the assay on MARIMO (SRSF2 genotype: SRSF2 P95H/wt) it was 94.9%; in the assay on MARIMO (SRSF2 genotype: SRSF2 wt/wt), 103%; in the assay on MOLM14 (SRSF2 genotype: SRSF2 P95H/wt), 89.5%; in the assay with MOLM14 (SRSF2 genotype: SRSF2 wt/wt), 99.7%. The cell viability was 101% with OCI-AML2 (SRSF2 genotype: P95H/wt) and 105% in the assay on OCI-AML2 (SRSF2 genotype: wt/wt).

For `CCC[C@H](Nc1nc(-c2ccc(NC(=O)NCC)c(OC)c2)ncc1C)c1cccnc1`, the cell viability was 10.5% and 35.4% in the assay with K562 (SRSF2 genotype: SRSF2 P95H/wt); 31.9% in the assay with K562 (SRSF2 genotype: SRSF2 wt/wt); 7.27% in the assay on MARIMO (SRSF2 genotype: SRSF2 P95H/wt); 10% with MARIMO (SRSF2 genotype: SRSF2 wt/wt); 1.24% with MOLM14 (SRSF2 genotype: SRSF2 P95H/wt); 1.12% in the assay on MOLM14 (SRSF2 genotype: SRSF2 wt/wt). For the same compound, the cell viability in the assay with OCI-AML2 (SRSF2 genotype: P95H/wt) amounted to 0.85%; with OCI-AML2 (SRSF2 genotype: wt/wt) it was 2.78%.

As for `COc1ccc(-c2oc3c(CC=C(C)C)c(O[C@@H]4O[C@H](CO)[C@@H](O)[C@H](O)[C@H]4O)cc(O)c3c(=O)c2O[C@@H]2O[C@@H](C)[C@H](O)[C@@H](O)[C@H]2O[C@@H]2O[C@@H](C)[C@H](O)[C@@H](O)[C@H]2O)cc1` [Epmedin C], the cell viability with K562 (SRSF2 genotype: SRSF2 P95H/wt) was 104% and 108%; in the assay on K562 (SRSF2 genotype: SRSF2 wt/wt) it was 106%; in the assay on MARIMO (SRSF2 genotype: SRSF2 P95H/wt), 100%; with MARIMO (SRSF2 genotype: SRSF2 wt/wt), 103%; in the assay on MOLM14 (SRSF2 genotype: SRSF2 P95H/wt), 107%; in the assay with MOLM14 (SRSF2 genotype: SRSF2 wt/wt), 105%. Besides, the results for the cell viability with OCI-AML2 (SRSF2 genotype: P95H/wt) and with OCI-AML2 (SRSF2 genotype: wt/wt) were 103% and 107%, respectively.

Take `COc1ccc(C(=O)C2CCN(CC(=O)N(Cc3nc4c(c(=O)[nH]3)COCC4)CC3CC3)CC2)cc1`: the cell viability in the assay with K562 (SRSF2 genotype: SRSF2 P95H/wt) was 110% and 104%; in the assay on K562 (SRSF2 genotype: SRSF2 wt/wt), 102%; in the assay on MARIMO (SRSF2 genotype: SRSF2 P95H/wt), 108%; in the assay on MARIMO (SRSF2 genotype: SRSF2 wt/wt) it was 110%; in the assay with MOLM14 (SRSF2 genotype: SRSF2 P95H/wt), 109%; in the assay on MOLM14 (SRSF2 genotype: SRSF2 wt/wt), 102%. The cell viability with OCI-AML2 (SRSF2 genotype: P95H/wt) is 98.8%; in the assay on OCI-AML2 (SRSF2 genotype: wt/wt), 109%.
